Experimental findings from PubChem BioAssay (Tox21) are described below.

Test [1] can be described thus: qHTS assay to identify small molecule antagonists of the glucocorticoid receptor (GR) signaling pathway - cell viability counter screen (AID 720693). Further: nearly all actives have a fitted effect of over 55% in size. On the technique in general: Quantitative high-throughput screening tests each substance at several concentrations.
Test [2] can be described thus: qHTS assay for identifying genotoxic compounds that show differential cytotoxicity against isogenic chicken DT40 cell lines with known DNA damage response pathways - Rev3 mutant cell line (AID 743014). Further: nearly all actives have a fitted effect of over 55% in size. Further: potency means the concentration at half of the fitted maximal effect.
The nature of test [3]: qHTS assay to identify small molecule antagonists of the androgen receptor (AR) signaling pathway - cell viability counter screen (AID 743033; further: nearly all actives have a fitted effect of over 45% in size).
A short description of test [4]: qHTS assay to identify small molecule antagonists of the androgen receptor (AR) signaling pathway using the MDA cell line - cell viability counter screen (AID 743041; further: nearly all actives have a fitted effect of over 45% in size). The method, boiled down: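 Viability read by CellTiter-Fluor fluorescence in the same wells as the antagonist screen, added after 15.5 h of a 16 h, 37C exposure. Human breast carcinoma MDA-kb2 AR-luc cells, compounds co-dosed with agonist R1881.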

Test [5] in a line: qHTS assay to identify small molecule antagonists of the thyroid receptor (TR) signaling pathway (AID 743065). Further: nearly all actives have a fitted effect of over 55% in size. Further: potency means the concentration at half of the fitted maximal effect. On activity, negative = inhibition: series mostly up to about 70 µM. An outline of the steps: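 Antagonism measured as loss of luciferase signal in GH3 cells stably carrying a TRE-luciferase reporter, co-treated with compound and T3 (1 nM final) for 23.5 h at 37 C. Viability was read in the same well by CellTiter-Fluor.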
Test [6] concerns thyroid hormone receptor (rat, GH3 cells). Description: qHTS assay to identify small molecule agonists of the thyroid receptor (TR) signaling pathway (AID 743066; calls by dose curve).
The target of test [7] is Estrogen receptor (Homo sapiens) (UniProt P03372). Description: qHTS assay to identify small molecule antagonists of the estrogen receptor alpha (ER-alpha) signaling pathway (AID 743069; active means well fitted curve in the direction sought with a large enough effect in the signal ratio in the repeat runs, not every such curve was filed as active; the % refers to the signal ratio). An outline of the steps: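 Antagonist mode: compounds in DMSO were co-added with 17beta-estradiol to ER-alpha-bla HEK293 cells (2% charcoal-stripped serum) and left 18 h at 37C. Reporter inhibition was measured as FRET fluorescence after 2 h LiveBLAzer substrate at room temperature.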
Estrogen receptor (Homo sapiens), sequence (P03372 whole entry, looked up): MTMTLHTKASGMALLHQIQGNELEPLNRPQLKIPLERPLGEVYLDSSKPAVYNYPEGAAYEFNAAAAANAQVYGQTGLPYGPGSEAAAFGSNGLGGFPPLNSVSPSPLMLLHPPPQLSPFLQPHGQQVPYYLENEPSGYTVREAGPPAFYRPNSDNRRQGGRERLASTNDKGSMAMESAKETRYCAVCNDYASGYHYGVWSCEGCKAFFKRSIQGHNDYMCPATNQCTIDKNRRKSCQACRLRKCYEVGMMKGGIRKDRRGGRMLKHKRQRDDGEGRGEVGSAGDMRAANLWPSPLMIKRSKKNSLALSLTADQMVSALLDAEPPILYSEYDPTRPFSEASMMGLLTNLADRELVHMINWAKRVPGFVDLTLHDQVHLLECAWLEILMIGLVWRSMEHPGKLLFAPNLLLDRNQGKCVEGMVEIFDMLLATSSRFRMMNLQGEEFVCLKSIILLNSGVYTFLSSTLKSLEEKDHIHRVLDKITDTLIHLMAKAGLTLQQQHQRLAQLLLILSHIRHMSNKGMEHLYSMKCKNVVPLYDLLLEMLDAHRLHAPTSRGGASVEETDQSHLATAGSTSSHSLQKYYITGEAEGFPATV

A short description of test [8]: qHTS assay to identify small molecule antagonists of the estrogen receptor alpha (ER-alpha) signaling pathway - cell viability counter screen (AID 743074; calls by dose curve;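 further: HEK293 cells carrying ER-alpha-UAS-bla reporter stimulated with 17beta-estradiol; nearly all actives have a fitted effect of over 45% in size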).
In test [9] the target is Estrogen receptor (Homo sapiens) (UniProt P03372). The test is described as follows: qHTS assay to identify small molecule agonists of the estrogen receptor alpha (ER-alpha) signaling pathway (AID 743075; calls by dose curve;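 further: HEK293 GripTite cells with ER-alpha and UAS-driven beta-lactamase reporter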).
The target is the same in test [10]. The test is described as follows: qHTS assay to identify small molecule agonists of the estrogen receptor alpha (ER-alpha) signaling pathway using the BG1 cell line (AID 743079). Further: nearly all actives have a fitted effect of over 20% in size. Further: potency means the concentration at half of the fitted maximal effect.
Test [11] can be described thus: qHTS assay to identify small molecule antagonists of the estrogen receptor alpha (ER-alpha) signaling pathway using the BG1 cell line (AID 743080; calls by dose curve;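 further: BG1 cells stimulated with 17beta-estradiol alongside compound; series mostly up to about 70 µM; nearly all actives have a fitted effect of over 25% in size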). An outline of the steps: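 Quantitative HTS on the Tox21 10K library: BG1 cells with endogenous ER-alpha and ERE-luciferase reporter, 17beta-estradiol stimulation, 21.5 h compound exposure, luminescence endpoint with parallel fluorescence cytotoxicity counter-read.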

Test [12] can be described thus: qHTS assay to identify small molecule antagonists of the estrogen receptor alpha (ER-alpha) signaling pathway using the BG1 cell line - cell viability counter screen (AID 743081).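 Further: compound given together with 17beta-estradiol as the ER stimulus; nearly all actives have a fitted effect of over 45% in size.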 Further: potency means the concentration at half of the fitted maximal effect. On activity change, negative = cytotoxicity: series mostly up to about 70 µM.
A further test has as its target Aromatase (Homo sapiens) (UniProt P11511). The test is described as follows: qHTS assay to identify aromatase inhibitors (AID 743083). Further: series mostly up to about 70 µM; nearly all actives have a fitted effect of over 55% in size.
A short description of test [13]: qHTS assay for identifying genotoxic compounds that show differential cytotoxicity against isogenic chicken DT40 cell lines with known DNA damage response pathways - Rad54/Ku70 mutant cell line (AID 743015). Further: nearly all actives have a fitted effect of over 60% in size. Further: potency means the concentration at half of the fitted maximal effect.
The nature of test [14]: qHTS assay to identify small molecule antagonists of the thyroid receptor (TR) signaling pathway - cell viability counter screen (AID 743064). Further: nearly all actives have a fitted effect of over 50% in size. Further: potency means the concentration at half of the fitted maximal effect. The method, boiled down: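 Counter screen for cytotoxicity: compound plus T3 (1 nM final) on GH3.TRE-Luc cells, 23.5 h at 37 °C, then fluorescence viability readout with CellTiter-Fluor.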
Test [15] deals with Androgen receptor (Homo sapiens) (UniProt P10275). Description: qHTS assay to identify small molecule agonists of the androgen receptor (AR) signaling pathway (AID 743036; active means well fitted activation curve with a large enough effect in the signal ratio in the repeat runs, with a control signal flat, not every such curve was filed as active; the % refers to the signal ratio). The method, boiled down: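 In this Tox21 qHTS, 2,000 HEK293 AR-bla cells per well were incubated with compounds for 16 h at 37C and 5% CO2. Fluorescence intensity was recorded 2 h after adding LiveBLAzer B/G FRET substrate at room temperature.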
Androgen receptor (Homo sapiens), sequence (P10275 whole entry, looked up): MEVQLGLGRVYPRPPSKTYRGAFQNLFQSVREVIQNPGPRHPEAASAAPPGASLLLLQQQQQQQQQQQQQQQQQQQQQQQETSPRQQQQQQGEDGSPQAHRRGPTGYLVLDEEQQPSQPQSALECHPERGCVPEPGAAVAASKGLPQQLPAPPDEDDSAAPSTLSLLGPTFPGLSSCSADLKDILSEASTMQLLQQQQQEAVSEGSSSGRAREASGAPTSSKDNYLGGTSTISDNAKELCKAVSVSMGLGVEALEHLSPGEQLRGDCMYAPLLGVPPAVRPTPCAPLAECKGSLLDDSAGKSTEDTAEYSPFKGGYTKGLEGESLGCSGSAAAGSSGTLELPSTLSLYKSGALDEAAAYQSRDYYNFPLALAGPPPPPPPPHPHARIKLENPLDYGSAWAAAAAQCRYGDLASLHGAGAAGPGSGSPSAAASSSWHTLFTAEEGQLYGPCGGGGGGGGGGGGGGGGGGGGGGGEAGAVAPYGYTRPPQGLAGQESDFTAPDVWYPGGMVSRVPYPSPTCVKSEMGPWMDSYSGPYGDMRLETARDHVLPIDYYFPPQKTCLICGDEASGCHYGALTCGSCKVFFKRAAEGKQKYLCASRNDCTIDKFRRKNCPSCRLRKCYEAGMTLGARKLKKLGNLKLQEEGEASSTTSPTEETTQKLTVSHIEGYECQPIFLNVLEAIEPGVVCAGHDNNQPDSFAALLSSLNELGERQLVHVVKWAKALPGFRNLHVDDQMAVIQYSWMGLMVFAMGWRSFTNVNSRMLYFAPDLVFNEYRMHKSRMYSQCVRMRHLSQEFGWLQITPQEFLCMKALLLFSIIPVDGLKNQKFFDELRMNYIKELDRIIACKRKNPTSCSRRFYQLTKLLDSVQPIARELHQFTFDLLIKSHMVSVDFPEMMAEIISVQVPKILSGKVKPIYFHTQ

Test [16] shares this target. The test is described as follows: qHTS assay to identify small molecule agonists of the androgen receptor (AR) signaling pathway using the MDA cell line (AID 743040; further: nearly all actives have a fitted effect of over 20% in size). An outline of the steps:
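Luciferase agonist assay: 16 h compound exposure at 37C without CO2 in MDA-kb2 AR-luc cells, whose MMTV promoter responds to both AR and GR. Luminescence measured after 30 min room-temperature incubation with ONE-Glo.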

Test [17] has the same target. Description: qHTS assay to identify small molecule antagonists of the androgen receptor (AR) signaling pathway using the MDA cell line (AID 743042; further: nearly all actives have a fitted effect of over 55% in size). An outline of the steps: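 Antagonist mode: compounds plus R1881 agonist added to MDA-kb2 AR-luc cells, incubated 16 h at 37C. Luciferase reporter luminescence quantified, with multiplexed CellTiter-Fluor readout for cell viability.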

Several values for one entry are separate records, joined by “and”; a condition that tells them apart may be missing. Equal entries are not always repeated. A number with no mark means an inactive call. Records with an inconclusive call do not appear. Activity calls are given as the source filed them. Unless noted, the call rests on the fitted dose curve; in most records, active means well fitted curve in the direction sought with a large enough effect in the repeat runs; inconclusive means weak or mixed curves; inactive means no such curve, though single readings can be large; an effect the other way counts as inactive or inconclusive.
On the % scale 0 is the no-effect control and ±100 the full control effect.

Aromatase (Homo sapiens), sequence (P11511 whole entry, looked up): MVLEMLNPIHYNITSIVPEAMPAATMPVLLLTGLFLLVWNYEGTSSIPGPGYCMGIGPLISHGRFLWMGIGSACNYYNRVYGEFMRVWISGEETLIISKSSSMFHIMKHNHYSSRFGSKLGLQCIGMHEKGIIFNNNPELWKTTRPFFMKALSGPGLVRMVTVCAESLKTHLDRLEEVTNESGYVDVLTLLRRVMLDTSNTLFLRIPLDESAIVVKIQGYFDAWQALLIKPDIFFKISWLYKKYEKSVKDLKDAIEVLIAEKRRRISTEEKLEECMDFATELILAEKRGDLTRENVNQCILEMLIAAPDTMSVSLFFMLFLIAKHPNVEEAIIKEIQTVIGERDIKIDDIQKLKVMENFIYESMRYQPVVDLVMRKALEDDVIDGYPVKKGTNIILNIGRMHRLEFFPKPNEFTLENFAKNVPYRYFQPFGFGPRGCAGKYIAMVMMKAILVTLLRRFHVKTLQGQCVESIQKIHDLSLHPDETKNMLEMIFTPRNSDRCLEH

Take `O=C(O)c1ccco1`: the Potency entry in [1], in test [2], in test [3], in [4], in [5] and in [6] was “inactive” each time. Besides, the Potency entry in test [7], in test [8], in test [9], in test [10], in [11] and in [12] was “inactive” throughout. The Potency result in the test with Aromatase (Homo sapiens) was “inactive”.

Turning to `C[C@H](CCC(=O)O)[C@H]1CC[C@H]2[C@@H]3CC[C@@H]4C[C@H](O)CC[C@]4(C)[C@H]3C[C@H](O)[C@]12C`, the Potency result in test [1], in test [2], in test [13], in test [4], in test [14] and in test [6] was “inactive” in each case. Moreover, the Potency entry in test [7], in [8], in test [9], in [10], in [11] and in [12] was “inactive” throughout. In the test with Aromatase (Homo sapiens), the Potency result was “inactive”. In test [5], the Potency is 68.8 µM (active).

`C[C@@H]1C[C@H]2O[C@@]3(O[C@@H]2C(C)(C)O)[C@H](O)[C@@]2(C)[C@@H]4CC[C@H]5C(C)(C)[C@@H](O[C@@H]6OC[C@@H](O)[C@H](O)[C@H]6O)CC[C@@]56C[C@@]46CC[C@]2(C)[C@@H]13`: the Potency entry in [1], in test [2], in test [3], in test [15], in test [16] and in [4] was “inactive” each time. In addition, the Potency result in test [17], in test [14], in test [6], in test [7], in [8] and in test [9] was “inactive” throughout. Also, the Potency result (in test [10]; in [11]; in test [12]; in the test with Aromatase (Homo sapiens)) was “inactive” in each case.

On to `CCCCc1ncc(/C=C(\Cc2cccs2)C(=O)O)n1Cc1ccc(C(=O)O)cc1`, for which the Potency entry in test [1], in [2], in [13], in [3], in test [4] and in [5] was “inactive” throughout. Further, the Potency entry (in test [6]; in [8]; in [12]; in the test with Aromatase (Homo sapiens)) was “inactive” each time.

Turning to `CN(C)c1ccc(CCO)cc1`, the Potency entry in [1], in test [2], in test [13], in test [4], in [14] and in test [5] was “inactive” throughout. The Potency entry in test [6], in test [7], in [8], in [9], in test [10] and in test [11] was “inactive” throughout. The Potency result (in test [12]; with Aromatase (Homo sapiens)) was “inactive” each time.

Take `OC[C@H]1O[C@@H](OCCc2ccc(O)cc2)[C@H](O)[C@@H](O)[C@@H]1O`: the Potency entry in test [1], in test [2], in test [3], in test [4], in test [5] and in test [6] was “inactive” each time. Further, the Potency result (in test [7]; in test [9]; in test [10]; in [11]; in [12]; with Aromatase (Homo sapiens)) was “inactive” each time.

Consider `Cc1cccc(Nc2ccccc2)c1`, for which the Potency entry in [1], in [15], in [16], in test [4], in [6] and in test [8] was “inactive” throughout. Also, in [12], the Potency entry was “inactive”. For the same compound, the Potency in test [2] was 30.6 µM (active); in test [13], 48.6 µM (active).

Consider `CO[C@@H]1[C@H](OC(=O)/C=C/C=C/C=C/C=C/C(=O)O)CC[C@]2(CO2)[C@H]1[C@@]1(C)O[C@@H]1CC=C(C)C`, for which the Potency entry in test [1], in [3], in [4], in [14], in test [6] and in [8] was “inactive” throughout. The Potency entry (in test [9]; in [10]; in test [11]; in test [12]; in the test with Aromatase (Homo sapiens)) was “inactive” throughout. Also, the Potency in [2] is 2.1 nM (active) and 17.2 nM (active); in test [13] it was 2.7 nM (active) and 10.9 nM (active).

Consider `CCCCCCCCCCO[C@@H]1O[C@H](CO)[C@@H](O)[C@H](O)[C@H]1O`, for which the Potency result in test [1], in [4], in [14], in test [6], in [7] and in [8] was “inactive” each time. Further, the Potency entry (in test [9]; in [10]; in [11]; in test [12]; with Aromatase (Homo sapiens)) was “inactive” in each case. For the same compound, the Potency in test [2] and in test [13] was 61.1 µM (active) in each case.

For `COc1cc(C(=O)OCCCN2CCCN(CCCOC(=O)c3cc(OC)c(OC)c(OC)c3)CC2)cc(OC)c1OC`, the Potency result in [1], in test [15], in test [16], in [4], in [17] and in test [7] was “inactive” in each case. The Potency entry (in [9]; with Aromatase (Homo sapiens)) was “inactive” throughout. Moreover, the Potency was 15 µM (active) in [2]; 8.41 µM (active) in [13]; 8.41 µM (active) in [14]; 13.3 µM (active) in [5]; 9.44 µM (active) in test [12].

With `O=S(=O)(Oc1ccc(Cl)cc1)c1ccccc1`, the Potency result in [1], in test [4], in test [14], in test [5], in test [6] and in [7] was “inactive” each time. Also, the Potency result (in [8]; in test [9]; in test [11]; in test [12]; with Aromatase (Homo sapiens)) was “inactive” in each case. Besides, the results for the Potency in [2] and in [13] were 61.1 µM (active) and 54.5 µM (active), respectively.

`C#CCN(C)CCCOc1ccc(Cl)cc1Cl`: the Potency result in test [1], in test [2], in [3], in test [4], in [5] and in test [6] was “inactive” in each case. The Potency result (in test [7]; in test [8]; in test [9]; in [12]; in the test with Aromatase (Homo sapiens)) was “inactive” throughout. Further, in [10], the Potency was 29.8 µM (active).

`CC1CCC(=O)C1=O` (centres undefined): the Potency result in test [1], in [2], in test [3], in test [4], in test [5] and in [6] was “inactive” throughout. In addition, the Potency result (in test [8]; in test [9]; in [10]; in test [11]; in [12]; with Aromatase (Homo sapiens)) was “inactive” in each case.

`CCOC(=O)C(F)(F)F`: the Potency result in test [1], in test [13], in test [4], in test [5], in test [6] and in test [8] was “inactive” in each case. Besides, the Potency entry (in [12]; with Aromatase (Homo sapiens)) was “inactive” in each case. Besides, the Potency in test [2] is 34.4 µM (active).

Regarding `CN(C)c1ccc(/C=C/c2ccc([N+](=O)[O-])cc2)cc1`, the viability change, negative = cytotoxic in test [1] was 6.19% [at 7.04 µM]; in [4], -4.28% [at 8.47 µM]. In addition, the activity, negative = cytotoxicity was -15.9% [at 8.53 µM] in test [2] and -15.2% [at 6.72 µM] in test [8]. For the same compound, the figures for the activity change, negative = cytotoxicity in test [13] and in test [12] were 1.06% [at 8.55 µM] and 18.2% [at 8.47 µM], respectively. In test [14], the activity change, negative = cytotoxic was 14.3% [at 8.44 µM]. In addition, the activity, negative = inhibition with Aromatase (Homo sapiens) is 68.2% [at 8.47 µM].

In the case of `CCCCCCCN`, the Potency result in test [1], in test [2], in [4], in test [14], in test [5] and in [6] was “inactive” throughout. For the same compound, the Potency result in test [7], in test [8], in [9], in test [10], in [11] and in test [12] was “inactive” each time. For the same compound, the Potency result in the test with Aromatase (Homo sapiens) is “inactive”.

For the compound `COc1cc(Cl)c(OC)cc1N`, the Potency entry (in test [1]; in [3]; in test [4]; in [12]; in the test with Aromatase (Homo sapiens)) was “inactive” in each case.
